Assay [1] is described as follows: ATG_GRE_CIS: Attagene CIS-FACTORIAL HepG2 Assay for human Glucocorticoid Response Elements (GRE) (AID 2282947). The conditions noted are these: HepG2 GRE cis-reporter, Attagene multiplex mRNA; actives raise or lower the signal. The method in brief:
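Assay uses human hepatoma HepG2 cells transfected with cis-promoter reporter units, exposed 24 h. mRNA from reporters detected by RT-PCR plus capillary electrophoresis; DMSO serves as negative control and baseline.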

Assay [2] in a line: ATG_ISRE_CIS: Attagene CIS-FACTORIAL HepG2 Assay for human Interferon Regulatory Factor 1 (IRF1) binding to an Interferon-Stimulated Response Element (ISRE) (AID 2282948). The conditions noted are these: HepG2 ISRE cis-reporter (Attagene), mRNA transcription readout; actives raise or lower the signal. The method, boiled down: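 Transiently transfected HepG2 cells carrying cis-element reporter units, dosed 24 hours. Reporter mRNA quantified by RT-PCR, fluorescent primer extension, HpaI digestion and capillary electrophoresis. Bidirectional fitting relative to DMSO.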

A short description of assay [3]: ATG_M_32_CIS: Attagene CIS-FACTORIAL HepG2 Assay for M32 Transcription Factor (Internal Marker) (AID 2282949).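 Note: background control marker of the multiplexed CIS panel rather than a real target.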 The conditions noted are these: HepG2 Attagene cis-factorial M32 reporter, mRNA; actives raise or lower the signal. The method, boiled down: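 Internal background marker read-out: RT-PCR/capillary electrophoresis fluorescence of reporter transcripts from transiently transfected HepG2 cells after 24 h chemical exposure. Activity fitted bidirectionally relative to DMSO negative control.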

Assay [4] is described as follows: ATG_M_06_CIS: Attagene CIS-FACTORIAL HepG2 Assay for M06 Transcription Factor (Internal Marker) (AID 2282950). The conditions noted are these: HepG2 Attagene CIS-FACTORIAL M06 internal marker reporter; actives raise or lower the signal. The method in brief:
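HepG2 liver cells, 24 h exposure. Reporter transcripts from transfected cis-element constructs quantified by RT-PCR/capillary electrophoresis fluorescence. Bidirectional curve fit against DMSO.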

The target in assay [5] is Hypoxia-inducible factor 1-alpha (Homo sapiens) (UniProt Q16665). In words: ATG_HIF1a_CIS: Attagene CIS-FACTORIAL HepG2 Assay for human Hypoxia Inducible Factor 1 (HIF1A) (AID 2282951). The conditions noted are these: HepG2 Attagene cis-factorial HIF1a reporter transcription; actives raise or lower the signal. The method, boiled down: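 Transient MRTU transfection of human HepG2 liver cells, 24 h compound treatment, then total RNA isolation, oligo(dT) reverse transcription, PCR amplification, fluorescent labelling and capillary electrophoresis of reporter fragments. Gain or loss relative to DMSO.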
Hypoxia-inducible factor 1-alpha (Homo sapiens), sequence (Q16665 whole entry, looked up, the tested form may be a part): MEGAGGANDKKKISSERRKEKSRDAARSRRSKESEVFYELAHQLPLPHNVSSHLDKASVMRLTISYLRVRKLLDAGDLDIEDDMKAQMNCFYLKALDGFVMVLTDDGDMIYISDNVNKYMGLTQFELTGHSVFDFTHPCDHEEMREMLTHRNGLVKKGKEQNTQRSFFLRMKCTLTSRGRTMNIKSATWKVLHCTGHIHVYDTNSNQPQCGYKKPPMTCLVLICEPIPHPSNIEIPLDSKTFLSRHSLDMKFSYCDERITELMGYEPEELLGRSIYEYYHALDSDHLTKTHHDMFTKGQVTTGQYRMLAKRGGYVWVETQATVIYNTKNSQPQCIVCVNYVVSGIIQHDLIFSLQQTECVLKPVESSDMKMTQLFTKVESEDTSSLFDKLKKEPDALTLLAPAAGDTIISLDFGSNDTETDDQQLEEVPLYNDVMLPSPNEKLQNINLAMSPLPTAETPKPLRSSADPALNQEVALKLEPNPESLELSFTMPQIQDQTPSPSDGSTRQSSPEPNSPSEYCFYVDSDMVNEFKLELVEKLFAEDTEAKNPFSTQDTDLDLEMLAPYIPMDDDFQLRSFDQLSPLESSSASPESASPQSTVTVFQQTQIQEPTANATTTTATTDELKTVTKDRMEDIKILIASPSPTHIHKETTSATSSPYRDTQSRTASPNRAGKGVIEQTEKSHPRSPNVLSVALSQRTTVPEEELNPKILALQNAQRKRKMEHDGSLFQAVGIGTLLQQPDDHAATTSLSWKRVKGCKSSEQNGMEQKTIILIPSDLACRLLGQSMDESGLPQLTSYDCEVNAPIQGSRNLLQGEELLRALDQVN

The target of assay [6] is Hepatocyte nuclear factor 6 (Homo sapiens) (UniProt Q9UBC0). Briefly: ATG_HNF6_CIS: Attagene CIS-FACTORIAL HepG2 Assay for human Hepatocyte Nuclear Factor 6 (HNF6) (AID 2282952). The conditions noted are these: HepG2 Attagene cis-factorial HNF6 reporter transcription; actives raise or lower the signal. The method, boiled down: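 HepG2 cells transiently transfected with cis-element-driven multiplexed reporter units measuring endogenous transcription factor activity. After 24 h exposure, reporter mRNA quantified by RT-PCR, FAM-labelled fragments and capillary electrophoresis; bidirectional fitting versus DMSO.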
Hepatocyte nuclear factor 6 (Homo sapiens), sequence (Q9UBC0 whole entry, looked up, the tested form may be a part): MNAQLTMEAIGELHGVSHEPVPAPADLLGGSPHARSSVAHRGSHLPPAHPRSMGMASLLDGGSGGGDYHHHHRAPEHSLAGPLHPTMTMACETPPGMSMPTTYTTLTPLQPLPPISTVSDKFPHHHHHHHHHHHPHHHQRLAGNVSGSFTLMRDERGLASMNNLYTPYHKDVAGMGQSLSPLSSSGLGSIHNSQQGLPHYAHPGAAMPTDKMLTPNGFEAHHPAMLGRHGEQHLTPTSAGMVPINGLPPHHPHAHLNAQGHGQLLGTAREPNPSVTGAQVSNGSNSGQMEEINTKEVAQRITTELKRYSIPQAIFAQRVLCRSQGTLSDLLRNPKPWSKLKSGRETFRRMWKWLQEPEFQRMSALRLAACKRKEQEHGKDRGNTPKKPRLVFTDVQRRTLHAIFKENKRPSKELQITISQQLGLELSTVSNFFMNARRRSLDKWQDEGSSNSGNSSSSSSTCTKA

The nature of assay [7]: ATG_MRE_CIS: Attagene CIS-FACTORIAL HepG2 Assay for human Metal Responsive Element (MRE) (AID 2282954). The conditions noted are these: HepG2 MRE cis-reporter transcription, Attagene multiplex; actives raise or lower the signal. The method in brief: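 After a 24 h chemical exposure, transiently transfected HepG2 cells yield RNA whose reporter sequences are amplified, FAM-labelled and sized by capillary electrophoresis. Curves are fitted bidirectionally relative to DMSO.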

Assay [8] has as its target Paired box protein Pax-6 (Homo sapiens) (UniProt P26367). Briefly: ATG_Pax6_CIS: Attagene CIS-FACTORIAL HepG2 Assay for human Paired Box 6 (PAX6) (AID 2282956). The conditions noted are these: HepG2 CIS-FACTORIAL PAX6 reporter transcription, RNA readout; actives raise or lower the signal. The method in brief: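 HepG2 cells transiently transfected with cis-promoter-driven multiplexed reporter units sensing endogenous transcription factor activity; 24 h chemical exposure. Reporter mRNA quantified by RT-PCR, 6-FAM labelling, HpaI digestion and capillary electrophoresis; bidirectional fit versus DMSO baseline.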

Assay [9] can be described thus: ATG_PXRE_CIS: Attagene CIS-FACTORIAL HepG2 Assay for human Pregnane X Receptor Element (PXRE) (AID 2282957). The conditions noted are these: HepG2 Attagene CIS-FACTORIAL PXRE reporter, mRNA; actives raise or lower the signal. The method, boiled down:
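HepG2 cells transiently transfected with cis-element-driven multiplexed reporter units; after 24 h chemical exposure, reporter mRNA measured by RT-PCR, 6-FAM labelling, HpaI digestion and capillary electrophoresis. Bidirectional fitting relative to DMSO.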

Assay [10] can be described thus: ATG_PPRE_CIS: Attagene CIS-FACTORIAL HepG2 Assay for human Peroxisome Proliferator-activated Response Element (PPRE) (AID 2282958). The conditions noted are these: HepG2 PPRE cis-element reporter, Attagene transcription factor profiling; actives raise or lower the signal. The method in brief: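 HepG2, transient MRTU transfection (cis promoter elements, endogenous TFs). 24 h dosing. RNA → oligo(dT) RT → PCR → 6-FAM primer extension → HpaI digest → CE. Bidirectional fit vs DMSO.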

Assay [11] can be described thus: ATG_RORE_CIS: Attagene CIS-FACTORIAL HepG2 Assay for human RAR-related Orphan Receptor Element (RORE) (AID 2282959). The conditions noted are these: HepG2 Attagene cis-factorial RORE reporter, mRNA; actives raise or lower the signal. The method, boiled down: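 Transient MRTU transfection of human HepG2 liver cells (FuGene 6); 24 h compound exposure; TriZol RNA, oligo(dT) RT, PCR, FAM labeling, HpaI cut, CE fragment analysis. DMSO = negative control/baseline.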

A short description of assay [12]: ATG_Sox_CIS: Attagene CIS-FACTORIAL HepG2 Assay for human SRY-box transcription factor (SOX) (AID 2282960). The conditions noted are these: HepG2 Attagene cis-factorial SOX reporter, mRNA; actives raise or lower the signal. The method, boiled down: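 Endogenous factor activity in human liver HepG2 cells carrying transfected cis-regulated reporter units. RNA taken 24 h post-dose, reverse-transcribed, PCR-amplified and sized by capillary electrophoresis. Gain or loss of signal fitted relative to DMSO.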

Assay [13] concerns the target Transcription factor Sp1 (Homo sapiens) (UniProt P08047). Briefly: ATG_Sp1_CIS: Attagene CIS-FACTORIAL HepG2 Assay for human Specificity Protein 1 (Sp1) (AID 2282961). The conditions noted are these: HepG2 Sp1 cis-reporter transcription, actives raise or lower the signal. The method, boiled down: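 Transient MRTU-transfected HepG2, 24 h compound exposure. Total RNA → oligo(dT) RT → PCR of reporter → 6-FAM primer extension → HpaI digest → CE. Endpoint fitted both directions vs DMSO.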

Assay [14] can be described thus: ATG_SREBP_CIS: Attagene CIS-FACTORIAL HepG2 Assay for human Sterol Regulatory Element Binding (SREBP) (AID 2282962). The conditions noted are these: HepG2 Attagene cis-factorial SREBP reporter, mRNA; actives raise or lower the signal. The method, boiled down: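 HepG2 cells transiently transfected with multiplexed cis-promoter reporter units sensing endogenous transcription factors; reporter mRNA measured 24 h after dosing by RT-PCR, 6-FAM labeling, HpaI digestion and capillary electrophoresis. Bidirectional fit versus DMSO.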

Assay [15] concerns the target Signal transducer and activator of transcription 3 (Homo sapiens) (UniProt P40763). In words: ATG_STAT3_CIS: Attagene CIS-FACTORIAL HepG2 Assay for human Signal Transducer and Activator of Transcription 3 (STAT3) (AID 2282963). The conditions noted are these: HepG2, Attagene cis-factorial STAT3 reporter transcription; actives raise or lower the signal. The method, boiled down: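 After a 24 h compound incubation, total RNA from MRTU-transfected HepG2 cells was converted to cDNA and reporter sequences PCR-amplified, labelled and profiled by capillary electrophoresis. Gain and loss of signal were referenced to DMSO.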

The nature of assay [16]: ATG_TCF_b_cat_CIS: Attagene CIS-FACTORIAL HepG2 Assay for human T-Cell-Factor with beta-catenin (TCF/b-cat) (AID 2282965). The conditions noted are these: HepG2 TCF/beta-catenin cis-reporter transcription, actives raise or lower the signal. The method, boiled down:
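Endogenous transcription factor activity is captured through cis-promoter reporter constructs transiently introduced into human HepG2 liver cells. Induced reporter mRNA is measured after 24 h and fitted bidirectionally relative to DMSO.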

The target in assay [17] is Heat shock factor protein 1 (Homo sapiens) (UniProt Q00613). In words: ATG_HSE_CIS: Attagene CIS-FACTORIAL HepG2 Assay for human Heat Shock Transcription Factor 1 (HSE) (AID 2282953). The conditions noted are these: HepG2 HSE cis-reporter, Attagene RNA transcription; actives raise or lower the signal. The method in brief:
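Endogenous transcription factor activity captured via cis-promoter reporter units transfected into HepG2; treatment lasted 24 h. Fluorescence intensity of reporter fragments analysed with bidirectional curve fitting, DMSO baseline.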

Assay [18] can be described thus: ATG_PBREM_CIS: Attagene CIS-FACTORIAL HepG2 Assay for human Phenobarbital-responsive Enhancer Module (PBREM) (AID 2282955). The conditions noted are these: HepG2 PBREM cis-reporter, Attagene multiplexed transcription; actives raise or lower the signal. The method, boiled down: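 Endogenous transcription factors in human liver HepG2 cells drive a PBREM cis-element reporter, whose transcript level after 24 h treatment is quantified by RT-PCR with capillary electrophoresis; activity fitted in both directions against DMSO.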

A short description of assay [19]: ATG_TA_CIS: Attagene CIS-FACTORIAL HepG2 Assay for human TA Basal Promoter (AID 2282964). The conditions noted are these: HepG2 Attagene CIS-factorial TA basal promoter reporter; actives raise or lower the signal. The method in brief:
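Fluorescence from labelled RT-PCR reporter fragments, separated by capillary electrophoresis, gives the signal. Cells: HepG2 transiently carrying multiple reporter units, 24 h chemical dosing. Gain or loss relative to DMSO.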

Each structure is given as a SMILES string. The source made the active and inactive calls. Rule for the calls: active = hit-call score of the fitted dose curve at least 0.9, where 1 is the maximum; inactive = score below 0.9.

Signal transducer and activator of transcription 3 (Homo sapiens), sequence (P40763 whole entry, looked up): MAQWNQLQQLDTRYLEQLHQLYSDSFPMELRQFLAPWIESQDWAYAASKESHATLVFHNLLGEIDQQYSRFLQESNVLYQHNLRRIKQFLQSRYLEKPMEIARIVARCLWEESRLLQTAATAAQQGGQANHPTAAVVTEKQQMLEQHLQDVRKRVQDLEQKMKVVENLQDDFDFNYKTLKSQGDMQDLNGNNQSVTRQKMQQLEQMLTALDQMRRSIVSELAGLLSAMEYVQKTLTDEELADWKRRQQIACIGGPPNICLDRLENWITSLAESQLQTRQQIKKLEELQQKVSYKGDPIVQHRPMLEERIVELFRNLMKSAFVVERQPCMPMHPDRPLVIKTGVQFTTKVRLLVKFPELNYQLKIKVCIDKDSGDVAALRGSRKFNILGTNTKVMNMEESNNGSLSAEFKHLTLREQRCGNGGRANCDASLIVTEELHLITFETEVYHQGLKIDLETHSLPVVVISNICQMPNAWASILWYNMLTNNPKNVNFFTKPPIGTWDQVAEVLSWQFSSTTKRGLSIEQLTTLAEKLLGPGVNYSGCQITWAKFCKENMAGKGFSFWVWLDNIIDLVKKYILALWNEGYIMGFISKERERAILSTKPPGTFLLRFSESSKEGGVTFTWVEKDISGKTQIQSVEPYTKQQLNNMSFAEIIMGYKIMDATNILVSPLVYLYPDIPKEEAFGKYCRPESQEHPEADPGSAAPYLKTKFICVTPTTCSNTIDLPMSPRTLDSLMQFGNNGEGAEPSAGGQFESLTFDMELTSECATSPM
Paired box protein Pax-6 (Homo sapiens), sequence (P26367 whole entry, looked up): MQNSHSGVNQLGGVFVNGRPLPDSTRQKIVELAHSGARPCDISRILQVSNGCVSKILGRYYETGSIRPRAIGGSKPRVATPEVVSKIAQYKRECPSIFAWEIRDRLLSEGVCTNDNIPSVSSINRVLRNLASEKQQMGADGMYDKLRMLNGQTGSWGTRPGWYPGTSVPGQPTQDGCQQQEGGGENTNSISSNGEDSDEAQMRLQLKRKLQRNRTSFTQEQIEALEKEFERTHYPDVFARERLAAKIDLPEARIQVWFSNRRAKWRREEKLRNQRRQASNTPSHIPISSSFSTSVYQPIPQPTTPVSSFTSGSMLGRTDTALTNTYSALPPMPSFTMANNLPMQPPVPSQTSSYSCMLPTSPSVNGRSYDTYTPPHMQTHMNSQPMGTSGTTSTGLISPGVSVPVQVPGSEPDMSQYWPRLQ
Heat shock factor protein 1 (Homo sapiens), sequence (Q00613 whole entry, looked up, the tested form may be a part): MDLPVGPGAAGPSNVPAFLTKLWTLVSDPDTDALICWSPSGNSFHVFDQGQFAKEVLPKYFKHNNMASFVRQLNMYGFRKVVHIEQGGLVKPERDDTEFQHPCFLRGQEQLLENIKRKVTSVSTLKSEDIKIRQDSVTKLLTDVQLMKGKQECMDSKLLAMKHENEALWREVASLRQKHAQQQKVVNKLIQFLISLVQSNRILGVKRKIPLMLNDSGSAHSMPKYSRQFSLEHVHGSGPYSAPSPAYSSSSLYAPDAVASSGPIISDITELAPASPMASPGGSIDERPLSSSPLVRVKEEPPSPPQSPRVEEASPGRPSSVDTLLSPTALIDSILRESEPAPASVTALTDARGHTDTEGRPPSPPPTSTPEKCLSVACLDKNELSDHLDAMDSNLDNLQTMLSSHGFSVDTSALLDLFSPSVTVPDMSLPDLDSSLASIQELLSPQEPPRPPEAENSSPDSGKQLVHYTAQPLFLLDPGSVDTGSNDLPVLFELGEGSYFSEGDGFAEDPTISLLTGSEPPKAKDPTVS
Transcription factor Sp1 (Homo sapiens), sequence (P08047 whole entry, looked up): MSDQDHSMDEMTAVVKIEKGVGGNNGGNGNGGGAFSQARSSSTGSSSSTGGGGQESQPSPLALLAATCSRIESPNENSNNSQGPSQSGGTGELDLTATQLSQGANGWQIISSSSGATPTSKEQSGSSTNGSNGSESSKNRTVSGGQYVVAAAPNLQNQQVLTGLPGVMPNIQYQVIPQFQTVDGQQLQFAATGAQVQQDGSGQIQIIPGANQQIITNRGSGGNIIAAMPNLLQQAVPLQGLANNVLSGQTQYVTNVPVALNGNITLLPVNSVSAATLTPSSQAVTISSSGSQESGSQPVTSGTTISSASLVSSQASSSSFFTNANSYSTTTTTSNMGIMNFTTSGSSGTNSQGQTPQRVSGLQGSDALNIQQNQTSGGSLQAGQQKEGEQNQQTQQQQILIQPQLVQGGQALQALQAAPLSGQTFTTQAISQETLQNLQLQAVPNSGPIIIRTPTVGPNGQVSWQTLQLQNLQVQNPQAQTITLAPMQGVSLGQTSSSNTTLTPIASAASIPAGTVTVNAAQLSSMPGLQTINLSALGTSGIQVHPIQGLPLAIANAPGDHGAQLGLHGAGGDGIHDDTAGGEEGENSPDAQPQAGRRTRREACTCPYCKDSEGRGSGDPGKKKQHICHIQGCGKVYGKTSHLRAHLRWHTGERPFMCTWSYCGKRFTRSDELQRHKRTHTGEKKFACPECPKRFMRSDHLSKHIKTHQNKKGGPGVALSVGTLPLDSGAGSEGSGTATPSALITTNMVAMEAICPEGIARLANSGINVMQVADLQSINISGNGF

`C=CCN(CC=C)CC=C`: the compound was called inactive in [1], in assay [2], in assay [3], in assay [4], in assay [5] and in assay [6]. In addition, the call in [7], in [8], in assay [9], in assay [10], in [11] and in assay [12] was inactive. For the same compound, the compound was called inactive in [13], in assay [14], in [15] and in [16].

Usually AC50 stands for the midpoint of the concentration-response curve, whichever way the signal moves. Take `N#Cc1ccc(CC(=O)c2cccc(C(F)(F)F)c2)cc1`: the outcome in assay [1], in [2], in assay [3], in assay [4], in [5] and in assay [6] was inactive. Also, the outcome in [18], in assay [10], in assay [13], in assay [14], in assay [15] and in [19] was inactive. The result in assay [16] was inactive. Besides, the figures for the AC50 in assay [17], in assay [7] and in assay [9] were 150 µM (active), 100 µM (active) and 5.18 µM (active), respectively.

Regarding `COC(=O)Nc1ccc(Cl)c(Cl)c1`, the AC50 was 25.7 µM (active) in assay [1]; 30.7 µM (active) in assay [2]; 49.7 µM (active) in [7]; 100 µM (active) in assay [9]; 26.4 µM (active) in assay [16]. Moreover, the outcome in assay [3], in assay [4], in assay [5], in assay [6], in [17] and in [18] was inactive. The outcome in assay [10], in assay [11], in [12], in [13], in assay [15] and in assay [19] was inactive.

With `CC(=O)c1c(C)c([N+](=O)[O-])c(C(C)(C)C)c([N+](=O)[O-])c1C`, the result in [1], in [2], in assay [3], in [4], in assay [6] and in assay [17] was inactive. The outcome in assay [18], in [8], in assay [10], in [11], in assay [12] and in assay [13] was inactive. The result in assay [14], in assay [15], in assay [19] and in assay [16] was inactive. For the same compound, the AC50 in [7] was 11.5 µM (active); in [9], 2.28 µM (active).

`C#CC(C)(O)CC(C)C` (stereo not drawn): the outcome in assay [1], in assay [2], in assay [3], in assay [4], in assay [5] and in [6] was inactive. For the same compound, the call in assay [17], in assay [7], in assay [8], in assay [9], in assay [10] and in assay [11] was inactive. Besides, the result in [12], in assay [14], in assay [15], in assay [19] and in assay [16] was inactive.

`O=Cc1ccccc1S(=O)(=O)O`: the call in assay [1], in [2], in [3], in assay [4], in assay [5] and in assay [6] was inactive. The compound was called inactive in assay [7], in assay [18], in assay [8], in assay [9], in [10] and in [11]. The compound was classed as inactive in assay [12], in assay [14], in [15], in assay [19] and in assay [16].

Turning to `Nc1ccc2cc(S(=O)(=O)O)cc(O)c2c1N=Nc1ccccc1C(F)(F)F`, the compound was called inactive in assay [1], in assay [2], in assay [3], in [4], in assay [5] and in assay [6]. The compound was called inactive in assay [7], in assay [18], in assay [8], in assay [10], in assay [12] and in [13]. Moreover, the outcome in assay [14], in assay [15], in assay [19] and in assay [16] was inactive. In addition, in assay [9], the AC50 was 38.5 µM (active).

Values taken from PubChem BioAssay (EPA / NIEHS).
